# Measured values as given in ChEMBL document CHEMBL3988442, “University of Dundee, Small-Polar-MMV Screening Library” (2021).
# Target: AMP-activated protein kinase, AMPK (Homo sapiens) (UniProt P54646+O43741+P54619+Q9UGJ0+Q9Y478+Q13131+Q9UGI9)
# Test: AMP-dependent Kinase enzyme assay. An in vitro enzyme assay that detects ADP turnover that is directly proportional to AMPK activity. This uses naive AMPK that is activated during the assay with MK-8722
# Type: functional
# Design: scale not given: direction of the effect not stated beside the values
# Conditions: 30 µM
row,SMILES,Percent Effect
1,CN(CCc1ccccc1)c1cnn(CC2COCCO2)c(=O)c1 (centres undefined),8.71%
2,O=C(CCn1cnnn1)N1CCCC(CO)(CCc2ccccc2)C1 (centres undefined),6.31%
3,COCCN(CC(F)F)c1cc(C(F)(F)F)nc2ncnn12,3.49%
4,N#Cc1cccnc1N1CCC(Nc2ccccc2)C1 (centres undefined),4.61%
5,c1cncc(CNCCc2cccs2)c1,-7.73%
6,Cc1cc(CN(C)C(C(=O)O)c2ccc(C(C)(C)C)cc2)on1 (centres undefined),8.61%
7,Cc1cc(-c2cnc(N3CCC(C(N)=O)CC3)nc2C(C)C)on1,21.5%
8,Cc1cc(C)n(CCN2CCC(N(C)Cc3nnc(C)n3C)C2)n1 (centres undefined),3.54%
9,O=C(C1CC(c2ccccc2)=NO1)N1CCCCc2ccccc21 (centres undefined),4.65%
10,NC(=O)C1CCN(CCCNC(=O)Nc2nccs2)CC1,5.68%
11,CCc1noc(C)c1C(=O)N1CCC2(CCCN(CC(C)(C)C)C2=O)C1 (centres undefined),7.67%
12,N#CC1(NC(=O)c2ccc(F)cc2OC(F)F)CCOCC1,1.96%
13,Cc1nc2c(c(=O)[nH]1)CN(C(=O)CCC1CCCN(C)C1)C2 (centres undefined),12%
14,COc1ccc(CN(C)Cc2c(C)noc2C)c(Br)c1OC,2.55%
15,CN(Cc1csc2ccccc12)C(=O)NC1CCS(=O)(=O)C1 (centres undefined),8.42%
16,CN1CCCN(C[C@@H]2CN(c3nc(C(N)=O)cs3)C[C@@H]2CO)CC1,-0.955%
17,O=C(NCc1nncn1C1CC1)c1ccccc1OCC1CC1,1.41%
18,COc1ccccc1N1CCN(C(=O)CCc2nncn2C)C(C)C1 (centres undefined),24.5%
19,c1csc(-c2noc(C3CNC3)n2)c1,8.02%
20,CSc1ccccc1NC(=O)c1ccc(N2CCOCC2)nn1,-1.6%

row,SMILES,Percent Effect
1,CC(C)Cn1ccnc1CNC(=O)N1CCCC1CN1CCOCC1 (centres undefined),-4.29%
2,COCCN1CCCC2(CCN(c3cc(C)c(C#N)c(C)n3)C2)C1=O (centres undefined),-7.22%
3,CCN(C)C[C@@H]1CN(C(=O)c2cc(-c3ccc(F)cc3)n[nH]2)C[C@@H]1CO,9.6%
4,CN1C(=O)c2ccc(C(=O)N(Cc3cnn(C)c3)C3CC3)cc2C1=O,11.4%
5,CCN1CC(CN(C)c2cc(C)nc(N)n2)Oc2ccccc21 (centres undefined),3.94%
6,O=C(Cn1ccnc1)N1CC[C@H](Oc2cccc(F)c2)[C@@H](O)CC1,8.87%
7,CC(C)[C@@H]1CN(C(=O)C2(c3ccccc3)CC2)C[C@H]1C(=O)O,-2.56%
8,NC(=O)CCC1CCCN(Cc2cnc(N3CCCCC3)nc2)C1 (centres undefined),7.08%
9,CCc1cccc(OCCCN(C)C(=O)CN2CCNC2=O)c1,5.57%
10,CCc1ccc(C(=O)NCC2CCCN2CC)o1 (centres undefined),0.975%
11,Cc1ccc(-n2ncc3c2CCCC3N)cc1C (centres undefined),16.9%
12,O=C(Nc1ccccc1OCCc1ccccn1)N1CCOCC1,10.6%
13,C[C@@H]1CN(c2ccc(Cl)cn2)CC[C@@]1(O)C1CCOCC1,5.56%
14,CCC[C@H]1CN(S(=O)(=O)N(C)Cc2ccccc2)C[C@@H]1N,-0.364%
15,Cc1occc1CNc1ncccc1S(N)(=O)=O,6.37%
16,O=C(Cc1ccon1)NC1CCCN(c2ccccc2F)C1=O (centres undefined),1.71%
17,CS(=O)(=O)NCC1CCCN(Cc2ccccc2F)C1 (centres undefined),-6.5%
18,Cc1nc(COC(=O)c2cccc3c2OCCO3)cs1,3.39%
19,COc1ccccc1C(C)(C)NC(=O)c1cc(NC(C)=O)ccc1F,-6.77%
